PubChem BioAssay
For part of these data: Results with a measured potency or affinity are listed apart. The source made the active and inactive calls.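 How the source made its calls, unless noted: active means primary screen inhibitor hit that blocks the TRPC4 channel at some tested dose, yielding a dose curve; inactive means the rest.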

Assays:
[1] = test system: TRPC4 beta (transient receptor potential cation channel C4), mouse; assay: TRPC4 cation channel opening, retest – cell-based, Fluo4 calcium, HEK293 TRPC4beta/mu-opioid, duplicates, 10 µM, confirmation (AID 2426;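 active means fluorescence ratio normalized to control raised more than 50% in primary screen plus both repeat runs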;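 on activation: percent rise of integrated ratio over buffer wells lacking compound which define 0%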); settings: Fluo4 calcium fluorescence, at 10 µM; hits give high values
[2] = test system: transient receptor potential cation channel C4 beta (TRPC4), mouse; assay: TRPC4 cation channel opening, second retest – cell-based, second round, Fluo4, HEK293 TRPC4beta/mu-opioid, 1 µM, confirmation (AID 2461;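 active means primary screen active and over 50% activation in each of two duplicate runs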;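 on activation: 0% = wells without test compound as baseline of integrated fluorescence ratio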); settings: Fluo4 calcium fluorescence, at 1 µM; hits give high values
[3] = test system: TRPC4 (transient receptor potential cation channel C4 beta), mouse; assay: potentiation of DAMGO EC20 TRPC4 response – cell-based, second round, Fluo-4, HEK293 TRPC4beta/mu-opioid, 1 µM, confirmation (AID 2554;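 active means primary screen hit whose fluorescence ratio, in both repeats, exceeds the weak agonist control mean by 3 SD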); settings: DAMGO EC20, Fluo-4 calcium flux, at 1 µM; hits give high values
[4] = test system: TRPC4 beta (transient receptor potential cation channel C4), mouse; assay: potentiation of DAMGO EC20 TRPC4 response – cell-based, Fluo-4, HEK293 TRPC4beta/mu-opioid, confirmation (AID 2555;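 active means primary screen hit whose calcium fluorescence ratio, in both repeats, exceeds the weak agonist control mean by 3 SD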); settings: DAMGO EC20, Fluo-4 calcium flux, at 10 µM; hits give high values
[5] = molecular target: Short transient receptor potential channel 4 (Mus musculus) (UniProt Q9QUQ5); assay: blockers of DAMGO-evoked TRPC4 calcium flux – cell-based, Fluo4, HEK293 TRPC4beta/mu-opioid, confirmation (AID 2636;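 active means calcium signal cut by more than 3 SD below the full-agonist control yet still positive, in both repeats and the earlier primary screen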); settings: at 10 µM; hits give high values
Chain of Short transient receptor potential channel 4 (Mus musculus) (Q9QUQ5 whole entry, looked up): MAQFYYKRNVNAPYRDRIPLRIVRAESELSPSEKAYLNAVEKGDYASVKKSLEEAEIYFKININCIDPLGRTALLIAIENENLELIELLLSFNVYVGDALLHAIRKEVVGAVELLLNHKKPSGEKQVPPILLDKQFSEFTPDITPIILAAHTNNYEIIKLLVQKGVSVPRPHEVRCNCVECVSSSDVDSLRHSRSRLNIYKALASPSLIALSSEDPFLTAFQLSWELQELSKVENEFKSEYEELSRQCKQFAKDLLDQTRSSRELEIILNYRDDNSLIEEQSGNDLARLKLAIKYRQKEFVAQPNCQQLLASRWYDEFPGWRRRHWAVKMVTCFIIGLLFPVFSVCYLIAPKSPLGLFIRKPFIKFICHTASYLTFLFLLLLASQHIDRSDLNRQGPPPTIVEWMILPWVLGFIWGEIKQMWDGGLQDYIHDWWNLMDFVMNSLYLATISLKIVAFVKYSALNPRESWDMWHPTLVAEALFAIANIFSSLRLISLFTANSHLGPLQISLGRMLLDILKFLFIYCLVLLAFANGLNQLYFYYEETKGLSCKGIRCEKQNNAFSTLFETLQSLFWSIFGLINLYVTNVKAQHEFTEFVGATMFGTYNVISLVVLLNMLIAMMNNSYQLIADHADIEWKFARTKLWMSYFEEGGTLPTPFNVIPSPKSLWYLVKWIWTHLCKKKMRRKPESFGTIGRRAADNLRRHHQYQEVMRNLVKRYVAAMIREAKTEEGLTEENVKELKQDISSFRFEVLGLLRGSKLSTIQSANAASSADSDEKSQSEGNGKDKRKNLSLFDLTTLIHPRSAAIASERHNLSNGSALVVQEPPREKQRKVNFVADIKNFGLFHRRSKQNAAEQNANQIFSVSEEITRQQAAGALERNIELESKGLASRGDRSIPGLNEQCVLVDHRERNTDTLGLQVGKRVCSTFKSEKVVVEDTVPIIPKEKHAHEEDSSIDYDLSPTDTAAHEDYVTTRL

[6] = molecular target: Short transient receptor potential channel 4 (Mus musculus) (UniProt Q9QUQ5); assay: blockers of DAMGO-evoked TRPC4 calcium flux – cell-based, second round, Fluo4, HEK293 TRPC4beta/mu-opioid, 1 µM, confirmation (AID 2637;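 active means calcium signal ratio cut to more than 3 SD under the fully stimulated control mean yet still positive, in both repeats and the primary screen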); settings: at 1 µM; hits give high values
[7] = molecular target: Short transient receptor potential channel 4 (Mus musculus) (UniProt Q9QUQ5); assay: potentiation of DAMGO-evoked TRPC4 calcium signal – cell-based, HEK293 TRPC4/mu-opioid, Fluo-4 calcium, EC20 DAMGO, dose response (AID 434941;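 active means earlier screen potentiator hit that boosts the TRPC4 ion channel at some dose, with a dose response; inactive means no potentiation, no dose response, or not a prior hit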;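 further: calcium entry triggered by an EC20 dose of DAMGO at the co-expressed mu-opioid receptor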)
[8] = molecular target: Short transient receptor potential channel 4 (Mus musculus) (UniProt Q9QUQ5); assay: block of DAMGO-driven TRPC4 calcium entry – cell-based, HEK293 TRPC4/mu-opioid, Fluo-4 calcium, dose response (AID 434942)
[9] = molecular target: Short transient receptor potential channel 6 (Mus musculus) (UniProt Q61143); assay: TRPC6 blockade by TRPC4 inhibitor hits – cell-based, HEK293, membrane potential dye, duplicate, selectivity assay for TRPC4 inhibitor project, confirmation (AID 434948;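 active means active in primary screen and both duplicates, each dropping signal beyond three positive-control SD with fluorescence still positive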); settings: HEK293 TRPC6, membrane potential dye fluorescence, at 10 µM, stimulated with maximal-effect acetylcholine; hits give high values
Chain of Short transient receptor potential channel 6 (Mus musculus) (Q61143 whole entry, looked up): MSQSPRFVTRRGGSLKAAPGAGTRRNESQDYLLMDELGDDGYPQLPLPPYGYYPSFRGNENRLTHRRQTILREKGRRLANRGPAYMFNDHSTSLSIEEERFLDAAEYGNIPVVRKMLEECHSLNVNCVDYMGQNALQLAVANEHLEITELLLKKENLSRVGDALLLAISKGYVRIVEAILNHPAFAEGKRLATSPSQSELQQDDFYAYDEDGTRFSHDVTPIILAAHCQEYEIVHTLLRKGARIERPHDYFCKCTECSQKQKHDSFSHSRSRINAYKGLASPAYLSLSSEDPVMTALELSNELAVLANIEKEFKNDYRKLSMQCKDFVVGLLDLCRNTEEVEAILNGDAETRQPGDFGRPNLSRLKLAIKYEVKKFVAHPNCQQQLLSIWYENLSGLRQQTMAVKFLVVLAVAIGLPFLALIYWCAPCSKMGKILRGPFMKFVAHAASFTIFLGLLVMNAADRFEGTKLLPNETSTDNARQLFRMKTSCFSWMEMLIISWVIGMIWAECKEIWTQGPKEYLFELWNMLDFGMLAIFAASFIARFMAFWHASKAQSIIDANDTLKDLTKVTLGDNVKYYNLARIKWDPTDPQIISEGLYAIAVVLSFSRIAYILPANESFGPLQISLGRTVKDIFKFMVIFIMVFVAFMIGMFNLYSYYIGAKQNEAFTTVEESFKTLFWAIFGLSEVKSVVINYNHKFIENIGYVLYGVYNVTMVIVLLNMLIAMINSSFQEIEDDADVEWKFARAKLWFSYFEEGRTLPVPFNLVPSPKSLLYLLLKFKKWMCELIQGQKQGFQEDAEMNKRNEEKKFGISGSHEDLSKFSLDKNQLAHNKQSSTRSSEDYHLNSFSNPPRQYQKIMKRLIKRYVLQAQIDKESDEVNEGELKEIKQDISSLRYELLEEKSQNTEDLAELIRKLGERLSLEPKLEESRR

[10] = molecular target: Short transient receptor potential channel 6 (Mus musculus) (UniProt Q61143); assay: TRPC6 opening by TRPC4 activator hits – cell-based, HEK293, membrane potential dye, duplicate, selectivity assay for TRPC4 activator project, confirmation (AID 434950;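 active means membrane potential signal rise above negative control mean plus 3 SD in both duplicates, also active in the earlier TRPC4 screen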;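 on activation: 0% = buffer only wells and 100% = acetylcholine maximal-effect wells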); settings: HEK293 TRPC6, membrane potential fluorescence, at 10 µM; activation: hits give high values; outcome: activation
[11] = molecular target: Short transient receptor potential channel 6 (Mus musculus) (UniProt Q61143); assay: positive modulators of mouse TRPC6 channel – HEK293 cells, membrane potential dye, duplicate, selectivity assay for TRPC4 potentiator project, confirmation (AID 434952;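 active means compound raising the membrane signal above positive-control mean plus 3 SD in both repeats, and a primary screen hit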); settings: HEK293 TRPC6, membrane potential dye fluorescence, at 10 µM, maximal acetylcholine added after compound; hits give high values
[12] = molecular target: Short transient receptor potential channel 4 (Mus musculus) (UniProt Q9QUQ5); assay: calcium flux activators in TRPC4/5HT1a cells, counter-screen for TRPC4 activator project, cell-based, second counter screen, HEK293 TRPC4/5HT1a, Fluo-4 (AID 434977;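 active means calcium signal rise above buffer-control mean plus 5 SD in both duplicates, and also a hit in the primary screen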;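 on activation: plate controls were assay buffer for no effect and maximal serotonin response for full effect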); settings: Fluo-4 calcium flux, at 10 µM; hits give high values
[13] = serotonin-gated TRPC4 signal block – cell-based, second counter screen, HEK293 TRPC4/5HT1a, Fluo-4, counter-screen for TRPC4 inhibitor project, confirmation (AID 434978;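 active means primary screen active whose calcium signal fell more than 3 SD beyond the full-serotonin control mean in both duplicate plates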;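 further: serotonin given first at submaximal then at maximal dose after compound preincubation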); settings: Fluo-4 calcium flux, at 10 µM, serotonin added to trigger calcium flux; hits give high values
[14] = test system: TRPC4 (mouse), co-expressed with 5HT1a in HEK293; assay: enhancement of serotonin-evoked TRPC4 response – cell-based, second counter screen, HEK293 TRPC4/5HT1a, Fluo-4, counter-screen for TRPC4 potentiator project, confirmation (AID 434979;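 active means signal rise over 3 SD above mean of control wells given weak agonist, in both repeats and first screen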); settings: Fluo-4 calcium flux, at 10 µM, serotonin added at its EC20 dose; hits give high values
[15] = nonspecific calcium rise without TRPC4 – cell-based, HEK293 mu-opioid receptor line, counter-screen for TRPC4 activator project, confirmation (AID 449723;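 active means hit in primary screen, with calcium signal over 5 SD above buffer well mean in both duplicates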;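 further: counter screen cells carry the mu-opioid receptor alone and lack TRPC4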); settings: HEK293 mu-opioid cells, Fluo-4 calcium fluorescence, at 10 µM; hits give high values
[16] = nonspecific potentiation of DAMGO calcium response – cell-based, HEK293 mu-opioid receptor line, counter-screen for TRPC4 allosteric potentiator project, confirmation (AID 449724;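 active means calcium signal rise more than 3 SD above the low-dose agonist control mean, in both duplicate plates and the primary screen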); settings: HEK293 mu-opioid receptor cells, Fluo-4 calcium flux, at 10 µM, compound added before EC20 DAMGO stimulus; hits give high values

CN(C)C(CNC(=O)Nc1cccc(Cl)c1)c1cccnc1 (stereo not given)
inactive: outcome [1] | outcome [3] | outcome [4] | outcome [5] | outcome [6] | outcome [7] | outcome [8] | outcome [9] | outcome [11] | outcome [12] | outcome [13] | outcome [14] | outcome [15] | outcome [16]
active: activation [2] 106% | activation [10] 30.5%

Cc1ccc(C)c(-n2cc(CNCCCn3cccn3)c(-c3ccccc3)n2)c1
active: activation [1] 288% | activation [2] 129% | activation [10] 48.5% | activation [12] 29.9%
inactive: outcome [3] | outcome [4] | outcome [5] | outcome [6] | outcome [7] | outcome [8] | outcome [9] | outcome [11] | outcome [13] | outcome [14] | outcome [15] | outcome [16]

COCC1CCN(Cc2cn(-c3ccccc3F)nc2-c2cc(C)sc2C)CC1
inactive: outcome [2] | outcome [3] | outcome [4] | outcome [5] | outcome [6] | outcome [7] | outcome [8] | outcome [9] | outcome [11] | outcome [12] | outcome [13] | outcome [14] | outcome [15] | outcome [16]
active: activation [1] 95% | activation [10] 69.5%

CCn1c(N2CCN(C(=S)NCC(C)C)CC2)nc2ccccc21
inactive: outcome [2] | outcome [3] | outcome [4] | outcome [5] | outcome [6] | outcome [7] | outcome [8] | outcome [9] | outcome [11] | outcome [13] | outcome [14] | outcome [15] | outcome [16]
active: activation [1] 98% | activation [10] 39.5% | activation [12] 27.9%

CCN(CC)CCCNC(=O)c1cc2c(-c3ccc(Cl)cc3)nn(C)c2s1
active: potentiation [3] 13% | activation [12] 12.6% | potentiation [14] 31.3%
inactive: outcome [1] | outcome [2] | outcome [4] | outcome [5] | outcome [6] | outcome [7] | outcome [8] | outcome [9] | outcome [10] | outcome [11] | outcome [13] | outcome [15] | outcome [16]

COC(=O)c1ccc(N2CCN(C)CC2)c(NC(=O)c2ccc(Br)o2)c1
inactive: outcome [2] | outcome [3] | outcome [4] | outcome [5] | outcome [6] | outcome [7] | outcome [8] | outcome [9] | outcome [10] | outcome [11] | outcome [13] | outcome [14] | outcome [15] | outcome [16]
active: activation [1] 148% | activation [12] 13.3%

COc1ccc(-n2nc(C(=O)NCC(=O)NCCCN3CC(C)CC(C)C3)c3ccccc3c2=O)cc1Cl (stereo not given)
active: activation [12] 12.2%
inactive: outcome [1] | outcome [2] | outcome [3] | outcome [4] | outcome [5] | outcome [6] | outcome [7] | outcome [8] | outcome [9] | outcome [10] | outcome [11] | outcome [13] | outcome [14] | outcome [15] | outcome [16]

O=C1NCN(c2ccccc2)C12CCN(CCCC(c1ccc(F)cc1)c1ccc(F)cc1)CC2
inactive: outcome [1] | outcome [2] | outcome [3] | outcome [4] | outcome [5] | outcome [6] | outcome [7] | outcome [8] | outcome [9] | outcome [11] | outcome [12] | outcome [13] | outcome [14] | outcome [15] | outcome [16]
active: activation [10] 31%

CN(C)CCCN(C(=O)c1ccc(S(=O)(=O)N2CCc3ccccc3C2)cc1)c1nc2c(F)cc(F)cc2s1
inactive: outcome [2] | outcome [3] | outcome [4] | outcome [5] | outcome [6] | outcome [7] | outcome [8] | outcome [9] | outcome [10] | outcome [11] | outcome [12] | outcome [13] | outcome [14] | outcome [15] | outcome [16]
active: activation [1] 73%

COc1ccc(CSCCN)cc1Cl
active: activation [1] 108% | activation [12] 27.1%
inactive: outcome [2] | outcome [3] | outcome [4] | outcome [5] | outcome [6] | outcome [7] | outcome [8] | outcome [9] | outcome [10] | outcome [11] | outcome [13] | outcome [14] | outcome [15] | outcome [16]

Cc1ccc(C(=O)NNC(=S)NC(=O)COc2ccccc2)cc1
inactive: outcome [2] | outcome [3] | outcome [4] | outcome [5] | outcome [6] | outcome [7] | outcome [8] | outcome [9] | outcome [10] | outcome [11] | outcome [13] | outcome [14] | outcome [15] | outcome [16]
active: activation [1] 171% | activation [12] 112%

CN(C)CCNC(=O)c1c(NC(=O)c2ccccc2)sc2c1CCCC2
active: activation [1] 161%
inactive: outcome [2] | outcome [3] | outcome [4] | outcome [5] | outcome [6] | outcome [7] | outcome [8] | outcome [9] | outcome [10] | outcome [11] | outcome [12] | outcome [13] | outcome [14] | outcome [15] | outcome [16]

COc1ccc(CCN(C)C(=O)C2CCCN(C3CCN(Cc4ccccc4)CC3)C2)cc1OC (stereo not given)
inactive: outcome [3] | outcome [4] | outcome [5] | outcome [6] | outcome [7] | outcome [8] | outcome [9] | outcome [11] | outcome [13] | outcome [14] | outcome [15] | outcome [16]
active: activation [1] 143% | activation [2] 64% | activation [10] 50% | activation [12] 28.9%

CN(C)C(CNC(=O)c1ccc2nc[nH]c2c1)c1ccccc1 (stereo not given)
active: activation [1] 145%
inactive: outcome [2] | outcome [3] | outcome [4] | outcome [5] | outcome [6] | outcome [7] | outcome [8] | outcome [9] | outcome [10] | outcome [11] | outcome [12] | outcome [13] | outcome [14] | outcome [15] | outcome [16]

COc1ccc(C(CNC(=O)c2cc(C)on2)N(C)C)cc1 (stereo not given)
active: activation [1] 199% | activation [10] 27.5%
inactive: outcome [2] | outcome [3] | outcome [4] | outcome [5] | outcome [6] | outcome [7] | outcome [8] | outcome [9] | outcome [11] | outcome [12] | outcome [13] | outcome [14] | outcome [15] | outcome [16]
